In PubChem BioAssay AID1508625 (Wald Lab, School of Medicine, Case Western Reserve …, 2021) one finds corrected activity, negative = more killing and z-score data, which are given here for 40 compounds.

A short description of the assay: enhancers of NK cell killing of ovarian tumor cells, primary screen, imaging, OVCAR3, primary NK cells, calcein-AM imaging (AID 1508625).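 Further: compound given to NK cells 16 h before adding targets at 1.5 to 1 ratio.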 The settings on record: OVCAR3 lysis by primary NK cells, at 5 µM; z-score: measured here: robust Z-score, single-point normalisation.

Each structure is given as a SMILES string.

As to `CC1CC(C)CN(C(=O)c2c[nH]c3ccc(S(=O)(=O)N4CCOCC4)cc3c2=O)C1` (stereo not given), the corrected activity, negative = more killing was -2.85% and the z-score was -1.04.

As to `CC(=O)OC1CC(C)N(C(=O)c2ccccc2)c2ccc(C)cc21` (stereo not given), the corrected activity, negative = more killing is -5.57% and the z-score is -1.73.

Consider `COc1ccc(OC)c(NC(=O)c2cc3cccc(OC)c3oc2=O)c1`, for which the corrected activity, negative = more killing is -3.03% and the z-score was -1.31.

As to `COC(=O)c1ccc(CSc2nc3c(cnn3-c3ccc(C)cc3)c(=O)[nH]2)o1`, the corrected activity, negative = more killing was -3.63% and the z-score is -0.89.

For `CCCc1cc(=O)oc2cc3oc4c(c3cc12)CCCC4`, the corrected activity, negative = more killing is -1.47% and the z-score is -0.438.

With `COc1ccc(S(=O)(=O)NCc2ccc(C(=O)N(C)Cc3ccco3)cc2)cc1`, the corrected activity, negative = more killing was -7.7% and the z-score was -1.89.

In the case of `O=C(CCCn1c(=S)[nH]c2cc3c(cc2c1=O)OCO3)N1CCN(Cc2ccc3c(c2)OCO3)CC1`, the corrected activity, negative = more killing was -2.04% and the z-score is -0.54.

As for `CCN(CC)c1cc(O)c2c(c1N)C(=O)c1ccccc1C2=O`, the corrected activity, negative = more killing was -2.05% and the z-score was -0.772.

As to `CCOc1ccc(C2C(N3C(=O)c4cccc([N+](=O)[O-])c4C3=O)C(=O)N2c2cc(Cl)ccc2C)cc1` (stereo not given), the corrected activity, negative = more killing was -3.8% and the z-score was -1.18.

`c1ccc2nn(C34CC5CC(CC(C5)C3)C4)nc2c1`: the corrected activity, negative = more killing was -1.32% and the z-score is -0.685.

On to `CCN1C(=O)c2cccc3c(NC(=O)C45CC6CC(CC(C6)C4)C5)ccc1c23`, for which the corrected activity, negative = more killing was -12.5% and the z-score was -2.63.

`FC(F)(F)c1ccc(Oc2cccc(C(F)(F)F)c2)nc1`: the corrected activity, negative = more killing is -1.98% and the z-score was -1.1.

Turning to `N#Cc1c(NC(=O)c2ccc(Cl)c(S(=O)(=O)N3CCOCC3)c2)sc2c1CCCC2`, the corrected activity, negative = more killing is -5.49% and the z-score is -1.95.

Turning to `O=C1NN(c2cccc(Cl)c2)C(=O)C1=Cc1cc(Cl)ccc1O`, the corrected activity, negative = more killing is -4.57% and the z-score was -1.45.

Take `COc1ccc(C(=O)Nc2ccc(NC(=O)c3ccc(C(C)(C)C)cc3)cc2)cc1[N+](=O)[O-]`: the corrected activity, negative = more killing was -5.92% and the z-score is -2.1.

Regarding `CCOc1ccc(-n2c(=O)c3c(C)c(C)sc3n(CC(=O)N3CC(C)CC(C)C3)c2=O)cc1` (stereo not given), the corrected activity, negative = more killing is -4.39% and the z-score is -1.25.

Regarding `C=CCn1c2ccccc2c2nnc(SCc3[nH]c(C(=O)OCC)c(C)c3C(C)=O)nc21`, the corrected activity, negative = more killing was -1.4% and the z-score was -0.435.

Take `O=C1c2cccc([N+](=O)[O-])c2C(=O)N1C1C(=O)N(c2cccc(C(F)(F)F)c2)C1c1ccc(F)cc1` (stereo not given): the corrected activity, negative = more killing was -1.05% and the z-score was -0.327.

In the case of `Cc1sc2nc(SCC(=O)Nc3ccc(N(C)C)cc3)[nH]c(=O)c2c1C`, the corrected activity, negative = more killing was -4.5% and the z-score is -2.5.

Regarding `CCOC(=O)CCN1C(=O)C(=Cc2cccc(OC)c2)SC1=S`, the corrected activity, negative = more killing was -4.87% and the z-score was -1.55.

As for `COc1ccc(-c2coc3c(C)c4oc(=O)c5c(c4cc23)CCC5)cc1`, the corrected activity, negative = more killing was -3.7% and the z-score was -1.1.

For `COCCCNC(=O)C1c2ccccc2C(=O)N(C)C1c1cccs1` (stereo not given), the corrected activity, negative = more killing was -4.54% and the z-score was -1.13.

`O=C(Nc1ccc(N2CCN(Cc3ccccc3Cl)CC2)cc1)c1ccco1`: the corrected activity, negative = more killing was 1.61% and the z-score was 0.895.

As for `COc1ccccc1CNC(=O)c1sc2ncnc(N3CCOCC3)c2c1C`, the corrected activity, negative = more killing was -0.847% and the z-score is -0.308.

In the case of `CCOC(=O)Cc1ccc(N(Cc2cccs2)S(=O)(=O)c2ccc([N+](=O)[O-])cc2)cc1`, the corrected activity, negative = more killing was -7.32% and the z-score was -1.98.

As to `O=C(NC1CCCC1)c1c[nH]c2ccc(S(=O)(=O)Nc3cccc(C(F)(F)F)c3)cc2c1=O`, the corrected activity, negative = more killing was -7.02% and the z-score was -1.72.

`O=C(CCCOc1ccccc1)N1CCN(c2ccccn2)CC1`: the corrected activity, negative = more killing is -1.33% and the z-score is -0.738.

For `O=C(NN=Cc1ccc(O)cc1)c1cc(-c2ccc3ccccc3c2)n[nH]1`, the corrected activity, negative = more killing was 0.541% and the z-score is 0.236.

Consider `COC(=O)c1cc(OC)c(OC)cc1NC(=O)c1cc(Cl)ccc1Cl`, for which the corrected activity, negative = more killing is -1.51% and the z-score is -0.842.

For the compound `CC(=O)Nc1ccc(S(=O)(=O)NCc2ccc(C(=O)O)cc2)cc1`, the corrected activity, negative = more killing is -5.84% and the z-score was -1.58.

As to `Cc1cccc(C)c1NC(=O)c1sc2[nH]c(=O)c(C(=O)O)cc2c1N`, the corrected activity, negative = more killing is -3.74% and the z-score was -0.931.

As to `COc1ccc(Cl)cc1NC(=O)c1cnn2c(C(F)(F)F)cc(-c3ccc(C)cc3)nc12`, the corrected activity, negative = more killing is -0.972% and the z-score is -0.309.

For the compound `CC(=O)Nc1ccc(N2C(=O)C3C4CC(C(Br)C4Br)C3C2=O)cc1` (stereo not given), the corrected activity, negative = more killing was -2.24% and the z-score is -0.796.

On to `Cc1ccc(S(=O)(=O)NN=Cc2ccc(I)cc2)cc1`, for which the corrected activity, negative = more killing was -2.58% and the z-score was -0.82.

As to `COc1ccc(-c2csc(Nc3ccc(NC(C)=O)cc3)n2)cc1OC`, the corrected activity, negative = more killing was 1.84% and the z-score is 0.823.

`Brc1ccc(SCCc2nc3ccccc3o2)cc1`: the corrected activity, negative = more killing was -4.19% and the z-score is -1.56.

Regarding `CCOC(=O)C1C(c2ccccc2)NC(=S)NC1(O)C(F)(F)F` (stereo not given), the corrected activity, negative = more killing is -1.39% and the z-score was -0.43.

Regarding `Cc1ccc(C)c(N=Cc2c(C)[nH]c3ccccc23)c1`, the corrected activity, negative = more killing is -2.79% and the z-score was -1.18.

With `O=C(O)CCn1ncc2ccccc21`, the corrected activity, negative = more killing is -4.13% and the z-score was -1.31.

`O=C(Cn1ccc([N+](=O)[O-])n1)Nc1ccc(I)cc1`: the corrected activity, negative = more killing was -4.86% and the z-score was -1.51.
